Screening data from PubChem BioAssay.
Rows were chosen to be rich in hits. Some 10% of all compounds tested hit in one or more screens of this group.
PNC inhibitor: High Content Assay for Compounds that inhibit the Assembly of the Perinucleolar Compartment; activity change (PNC), negative = inhibition, % at 10 µM; PC3M PTB-GFP, PNC prevalence imaging, 16 h; hits give low values; 3.1% of 140,000 active;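 active = readout at or below -70, meaning at least 70% loss of cells showing the perinucleolar compartment, a nuclear body marking cancer cells; inconclusive = readout between -30 and a set limit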;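 note: plate controls were DMSO wells for no effect and camptothecin positive control wells for full effect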
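PC3M cells stably expressing PTB-GFP, 750–1000 cells/well, treated 16 h at 37 °C with compound (23 nl of library stock), in duplicate. After paraformaldehyde fixation and Hoechst stain, imaged at 20x; PNC prevalence scored by image analysis.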
ALDH1A1 inh: qHTS Assay for Inhibitors of Aldehyde Dehydrogenase 1 (ALDH1A1). Potency, µM (top dose mostly 75.3 µM), without a hit: at the highest dose activity, negative = inhibition, most hits filed as inhibitors. Aldehyde dehydrogenase 1A1 (Homo sapiens), P00352. 7.3% of 220,000 active. Purified ALDH1A1, NADH fluorescence, propionaldehyde substrate;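 note: potency is the fitted concentration of half-maximal effect; plate controls were no enzyme wells and a reference inhibitor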
HPGD inh: qHTS Assay for Inhibitors of HPGD (15-Hydroxyprostaglandin Dehydrogenase) | AID 894, 2007 | 4.3% of 150,000 active | Potency, µM, without a hit: at the top dose activity change, negative = inhibition, actives largely listed as inhibitors | 15-hydroxyprostaglandin dehydrogenase [NAD(+)] (Homo sapiens), P15428 | purified HPGD, NADH fluorescence kinetic, PGE2 substrate; note: potency is the fitted concentration of half-maximal effect
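NADH formation kinetics: reaction with 30 uM PGE2 and 1 mM NAD+ (final), 20 nM enzyme, Tris-HCl pH 8 with Tween 20, after 15 min compound preincubation at room temperature. Fluorescence change, last versus first of five reads.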
ALOX12 inhib: qHTS Assay for Inhibitors of 12-hLO (12-human lipoxygenase); Polyunsaturated fatty acid lipoxygenase ALOX12 (Homo sapiens), P18054; purified 12-hLO, xylenol orange hydroperoxide absorbance; Potency, µM (titrated, usually from 57.1 µM), for inactives: top-dose activity change, negative = inhibition, usual class: inhibitors; 0.12% of 150,000 active; active = well fitted inhibition curve with a large enough effect; inconclusive = small, poorly fitted or top-dose-only effect; note: potency is the fitted concentration of half-maximal effect; nearly all actives have a fitted effect of over 55% in size
Target sequence (P18054 whole entry, looked up): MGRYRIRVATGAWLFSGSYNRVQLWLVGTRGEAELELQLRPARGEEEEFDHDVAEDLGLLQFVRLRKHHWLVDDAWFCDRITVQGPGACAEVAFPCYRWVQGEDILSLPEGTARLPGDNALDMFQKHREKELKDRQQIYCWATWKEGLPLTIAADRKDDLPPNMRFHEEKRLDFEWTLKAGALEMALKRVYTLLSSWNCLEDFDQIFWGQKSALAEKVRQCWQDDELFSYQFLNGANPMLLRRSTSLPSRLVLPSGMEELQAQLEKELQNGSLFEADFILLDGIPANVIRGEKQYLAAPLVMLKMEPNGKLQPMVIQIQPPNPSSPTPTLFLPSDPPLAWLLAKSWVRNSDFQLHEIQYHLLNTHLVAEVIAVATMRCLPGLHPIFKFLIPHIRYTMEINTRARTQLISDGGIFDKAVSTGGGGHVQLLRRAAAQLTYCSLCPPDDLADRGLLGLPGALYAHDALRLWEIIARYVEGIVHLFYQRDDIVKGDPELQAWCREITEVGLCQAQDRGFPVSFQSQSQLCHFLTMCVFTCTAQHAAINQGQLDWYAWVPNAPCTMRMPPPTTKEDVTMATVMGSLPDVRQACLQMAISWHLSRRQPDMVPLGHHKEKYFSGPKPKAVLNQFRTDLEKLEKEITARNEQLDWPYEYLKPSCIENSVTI
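Purified human 12hLO (150 nM final) was preincubated with compounds for 15 min at room temperature in 25 mM Hepes pH 7.0, 0.01% Triton X-100, then reacted with 40 uM arachidonic acid for 30 min. Hydroperoxide was detected with ferrous iron/xylenol orange.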
Lamin A splicing: qHTS Assay for Modulators of Lamin A Splicing; HeLa LMNA splicing GFP/RFP minigene ratio, 48 h; Potency, µM (doses to about 46.1 µM), for the others: at the top dose ratio change, negative = inhibition, actives largely listed as inhibitors; 0.01% of 200,000 active; AID 1487, 2009; active = well fitted inhibition curve with a large enough effect in the signal ratio, with a control signal flat, not every such curve was filed as active; inconclusive = small, poorly fitted or top-dose-only effect, or effect the other way, or a change in a side signal; the % refers to the signal ratio; note: potency is the fitted concentration of half-maximal effect
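Read-out is the ratio of GFP to DsRed2 object intensity, acquired by 488 nm laser-scanning cytometry on HeLa lamin A-EGFP minigene reporter cells. Compound incubation 48 hrs at 37 °C in Opti-MEM with 2% FBS; DMSO 0.5% final.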
* marks the source's active call; other numbers are inactive results; ? = inconclusive; nt = no result shown; [ ] = dose if it differs, or a comment. Unless noted, calls come from the whole dose curve; as a rule, active = well fitted inhibition curve with a large enough effect (not every such curve was filed as active); inconclusive = small, poorly fitted or top-dose-only effect, or another doubt; inactive = no such curve, though single readings can be large or run the other way. Unless noted, % is set by controls: 0 for no effect and ±100 for the full control effect.

SMILES	PNC inhibitor	ALDH1A1 inh	HPGD inh	ALOX12 inhib	Lamin A splicing
C#CCCCO/N=C1/C[C@@H](O)[C@@H](O)[C@@H]2[C@@H]3C(=O)N(C(C)(C)C)C(=O)[C@H]3CC[C@H]12	nt	6%[13.5 µM]	nt	nt	nt
CCCc1nnc(SCc2ccc(OC)cc2)n1N	29	4%	18µM*	5%	-15%
CCN(CC)c1ccc(/C=N\N2CCN(Cc3ccc(C)cc3)CC2)cc1	nt	0.79µM*	nt	nt	-21%[46 µM]
CCOC(=O)CC(=O)CSc1nc2ccccc2c(=O)n1-c1ccc(C(=O)N2CCOCC2)cc1	-14	-10%	-11%	9%	2%[0.0737 µM]
CC1C/C(=N/NC(=O)c2ccc(CSc3nc4ccccc4[nH]3)cc2)CC(C)(C)C1 (centres undefined)	28	25µM*	-29%	-7%	-7%
N#C/C(=C\C=C\c1ccccc1[N+](=O)[O-])C(=O)NC1CCCCC1	nt	25µM*	nt	nt	?
[Cl][In]([Cl])[Cl]	nt	8%	-11%	-21%	13%
Cc1c(C(=O)NCc2cccc(Cl)c2)sc2nc3n(c(=O)c12)CCC3	nt	nt	nt	nt	-6%[46 µM]
C=C1C[C@@]23C[C@]1(O)CC[C@@H]2[C@]12C=C[C@@H](O)[C@](C)(C(=O)O1)[C@H]2[C@H]3C(=O)O	nt	-3%[20.9 µM]	-9%	3%[25.6 µM]	?
CCOC(=O)N1CCN(c2nnnn2-c2ccccc2)CC1	-13	?	-5%	1%	-2%
CCc1ccc(Nc2nnc(SCC(=O)Nc3cccc(S(=O)(=O)NC4=NCCCCC4)c3)s2)cc1	0	18µM*	?	-6%	?
CCOC(=O)c1cccc(NC(=O)CCc2c(C)nn(-c3ccc(N4CCCC4)nn3)c2C)c1	nt	nt	nt	nt	10%[46 µM]
Cc1c(C(=O)OCC(=O)c2ccc3c(c2)OCCO3)oc2ccccc12	-13	-6%	-11%	-1%	?
O=C(O)CCCC[C@@H]1SC[C@H]2NC(=O)N[C@@H]12	nt	-2%	4%	-1%	nt
CC[C@@H](C)[C@H]1O[C@]2(CC[C@@H]1C)C[C@@H]1C[C@H](C/C=C(/C)[C@H](O[C@@H]3C[C@H](OC)[C@H](O[C@@H]4C[C@H](OC)[C@@H](O)[C@H](C)O4)[C@H](C)O3)[C@@H](C)/C=C\C=C3CO[C@@H]4[C@H](O)C(C)=C[C@@H](C(=O)O1)[C@]34O)O2 (tested in a mixture with another compound)	nt	-15%	?	-5%	nt
O=C1CC(c2ccccc2)Oc2ccccc21 (centres undefined)	nt	-3%	-17%	-2%	-4%
Oc1c(C(O)(c2ccccc2)c2ccc3ccccc3c2O)ccc2ccccc12	nt	-6%[13.5 µM]	?	-10%[11.4 µM]	nt
O=C(Nc1ccc(NC(=O)c2ccco2)nc1)c1ccccn1	-24	14µM*	-24%	0%	?
Cc1cc(C)c2sc(N3CCN(C(=O)C4CC4)CC3)nc2c1	nt	nt	nt	nt	2%[46 µM]
CCCN1C(=O)C(O)(C2COC(C)(C)CC2=O)c2ccccc21 (centres undefined)	nt	0.35µM*	nt	nt	18%[46 µM]
COc1ccc(OC)c2sc(N(Cc3cccnc3)C(C)=O)nc12	nt	nt	nt	nt	-8%[46 µM]
O=C(NCc1ccco1)Oc1ccccc1	28	4%	-11%	-6%	5%
CC1(C)CC(=O)C(=CN2CCOCC2)C(=O)C1	nt	10µM*	nt	nt	6%[46 µM]
O=C1c2ccccc2C(=O)N1c1cccc(-c2csc(Nc3ccc4c(c3)OCO4)n2)c1	20	7.1µM*	-17%	-1%	-2%
CCOC(=O)N1CCC(N2Cc3cccc(C(=O)NCc4ccccc4OC)c3C2=O)CC1	-100*	5%	-11%	-5%	0%
SMILES	PNC inhibitor	ALDH1A1 inh	HPGD inh	ALOX12 inhib	Lamin A splicing
CCOC(=O)c1c(NS(=O)(=O)c2cccc(OC)c2)sc2c1CCC2	?	10µM*	35µM*	-13%	-14%
COC(=O)[C@@]1(Cc2ccccc2)[C@H]2c3cc(C(=O)N(C)C)n(Cc4ccccc4)c3C[C@H]2CN1C(=O)c1ccccc1	nt	-3%	-13%	-12%	nt
CC1CCN(C(=O)CNS(=O)(=O)c2ccc(Br)s2)CC1	-24	8.9µM*	-23%	-11%	2%
CCN(CC)C(=O)Oc1ccnc2cc(Cl)ccc12	nt	-1%	nt	nt	?
O=C(N/N=C/c1c(Nc2cccc(C(F)(F)F)c2)nc2ccccn2c1=O)c1ccccc1[N+](=O)[O-]	-113*	8%	-15%	5%	-8%
Cc1cc2nc(C3CCN(CC4COc5ccccc5O4)CC3)[nH]c2cc1C (centres undefined)	-82*	-12%	-3%	-26%	-17%
CCN(CCO)C1CC(=O)N(c2ccccc2C)C1=O (centres undefined)	?	3.5µM*	-23%	2%	-14%
CC1CCN(S(=O)(=O)c2ccc(C(=O)NCc3ccc4c(c3)OCO4)cc2)CC1	?	-4%	-7%	0%	-4%
CCOC(=O)CSc1ccc(S(=O)(=O)N(CC)CC)cc1[N+](=O)[O-]	nt	-15%	nt	nt	nt
COc1cc(Cl)c(C)cc1NC(=O)c1cnn(-c2ccc(F)cc2F)c1C1CCN(C(=O)OC(C)(C)C)CC1	nt	nt	nt	nt	-7%[46 µM]
O=C1CN(C(=O)CSc2nc(-c3ccc(Cl)cc3)cs2)c2ccccc2N1	-113*	-4%	13µM*	-1%	?
Cc1ccc(CNC(=O)C2(CC(C)C)C=CCN2C(=O)c2ccccc2)o1 (centres undefined)	nt	-7%	-21%	-4%	nt
CCOC(=O)CC(=O)CSc1ncc(C(=O)OCC)c(N)n1	?	22µM*	-28%	2%	-7%
Cc1cc(C)cc(C(=O)N2CC(=O)Nc3ccccc32)c1	-80*	?	-27%	-3%	?
COc1cc(C2C(C#N)=C(N)Oc3cc(C)n(CC4CCCO4)c(=O)c32)cc2c1OCO2 (centres undefined)	13	25µM*	-19%	-5%	2%
CCOc1cc(-c2c(C#N)c(N)nc3c2CCCC3)ccc1O	-114*	?	?	-6%	?
CSC1=C(C#N)C2(CCCC2)C(C#N)=C(N)N1	23	?	-5%	-13%	?
CN(C)C=O	nt	15%	0%	0%	nt
COC(=O)[C@@H]1[C@@H](O)[C@]2(O)c3ccccc3O[C@]2(c2ccccc2)[C@H]1c1ccccc1	nt	11%[13.5 µM]	nt	nt	nt
COc1ccc(C(=O)/C=C/c2ccccc2)cc1	nt	18µM*	-8%	-3%	nt
CC1=NN(C(N)=S)C(=O)C1N=Nc1ccccc1 (centres undefined)	nt	22µM*	nt	nt	?
Cc1ccc(Cn2nnc3c(=O)[nH]c(C(=O)NCc4ccco4)nc32)cc1	32	4%	-25%	-7%	2%
CCC(=O)Nc1nc(=S)ss1	?	2µM*	10µM*	3%	25%
Cc1c(Cl)cnc(NC(=O)COC(=O)c2ccc([N+](=O)[O-])s2)c1Cl	?	11µM*	?	-5%	1%
Cc1ccc(-c2ccc(SCC(=O)N3CCN(c4ccccc4)CC3)nn2)cc1	30	-4%	-6%	2%	-7%
O=C(NCc1ccco1)c1cccnc1-c1nc2ccccc2s1	-11	8.9µM*	16µM*	-16%	3%
